High-throughput results as filed in PubChem.
pCIP destab – p/CIP-EGFP fusion destabilizers, primary screen, fluorescence, F442A cells; 0.01% of 290,000 active; Q05BA5; 16 h; decrease of EGFP signal, % at 10 µM;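 active = EGFP signal decrease of at least 30% at 10 µM or well 3 SD below plate mean, unless failing retest; inactive = the rest, including hits failing retest or dose response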
Target sequence (Q05BA5 1-1403): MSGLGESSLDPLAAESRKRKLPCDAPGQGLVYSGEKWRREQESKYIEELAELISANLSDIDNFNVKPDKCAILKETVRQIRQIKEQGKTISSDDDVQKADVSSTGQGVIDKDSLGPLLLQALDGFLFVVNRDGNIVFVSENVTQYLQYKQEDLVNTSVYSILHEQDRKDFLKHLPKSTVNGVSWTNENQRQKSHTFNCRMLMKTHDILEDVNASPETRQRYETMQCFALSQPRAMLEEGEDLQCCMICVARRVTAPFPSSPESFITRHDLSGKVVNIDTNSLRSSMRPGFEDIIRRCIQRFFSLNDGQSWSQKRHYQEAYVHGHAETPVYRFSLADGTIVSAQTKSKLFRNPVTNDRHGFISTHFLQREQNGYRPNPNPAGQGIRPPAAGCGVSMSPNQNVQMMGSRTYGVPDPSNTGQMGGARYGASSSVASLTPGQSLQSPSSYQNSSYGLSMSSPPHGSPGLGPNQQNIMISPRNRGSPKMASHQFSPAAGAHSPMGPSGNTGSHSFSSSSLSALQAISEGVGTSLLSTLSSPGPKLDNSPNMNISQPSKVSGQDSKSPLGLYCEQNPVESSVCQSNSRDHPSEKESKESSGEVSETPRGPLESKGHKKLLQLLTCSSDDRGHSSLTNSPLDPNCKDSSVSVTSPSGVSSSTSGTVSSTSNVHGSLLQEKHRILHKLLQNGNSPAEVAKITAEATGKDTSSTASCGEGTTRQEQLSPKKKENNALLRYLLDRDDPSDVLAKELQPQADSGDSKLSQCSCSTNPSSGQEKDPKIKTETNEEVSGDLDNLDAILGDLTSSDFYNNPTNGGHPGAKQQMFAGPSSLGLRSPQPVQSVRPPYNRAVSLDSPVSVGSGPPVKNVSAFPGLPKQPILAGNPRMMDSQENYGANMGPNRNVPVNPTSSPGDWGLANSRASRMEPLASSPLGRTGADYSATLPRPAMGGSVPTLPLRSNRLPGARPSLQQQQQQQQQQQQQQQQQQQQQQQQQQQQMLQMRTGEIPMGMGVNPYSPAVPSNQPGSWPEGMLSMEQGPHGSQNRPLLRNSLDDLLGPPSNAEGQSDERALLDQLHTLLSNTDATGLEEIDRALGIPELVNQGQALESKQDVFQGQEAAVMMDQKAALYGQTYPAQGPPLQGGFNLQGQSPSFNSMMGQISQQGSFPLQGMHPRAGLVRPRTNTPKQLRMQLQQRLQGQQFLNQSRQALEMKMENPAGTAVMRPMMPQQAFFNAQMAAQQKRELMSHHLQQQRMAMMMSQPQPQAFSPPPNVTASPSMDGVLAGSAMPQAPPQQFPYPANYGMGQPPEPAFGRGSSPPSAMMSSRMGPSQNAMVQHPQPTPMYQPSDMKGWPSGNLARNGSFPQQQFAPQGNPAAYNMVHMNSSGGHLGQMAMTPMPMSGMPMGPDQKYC
MIN6 prolif – inducers of MIN6 beta-cell proliferation, primary screen, ATP luminescence, uHTS | MIN6 cells proliferation, ATPlite luminescence, 48 h; cells starved in 0.2% serum; 100% = growth in 10% serum | 0.29% of 330,000 active | proliferation, % at 10 µM | AID 2380, 2010;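 active = compounds whose signal lies at least 3.5 SD above the mean of all wells on their plate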
NR3A LBD binder – binders of NR3A ligand-binding domain, primary screen, biophysical, differential scanning fluorimetry, uHTS; 2.5% of 340,000 active; Glutamate receptor ionotropic, NMDA 3A (GRIN3A) ligand-binding domain; Tm shift relative to glycine control, % at 25 µM; AID 1259313, 2017; NR3A LBD differential scanning fluorimetry, Tm shift; 0% = protein alone, 100% = glycine-bound protein;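 active = melting temperature shift of at least 10% of the positive control shift, at one fixed dose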
MPTP inh – mitochondrial permeability transition pore inhibitors, primary screen, biochemical, isolated mouse mitochondria, absorbance; Ca2+ swelling absorbance, 30 min; 1.4% of 360,000 active; inhibition, % at 10 µM;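 active = inhibition of 50% or more, scaled per plate between neutral and stimulator controls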
FAS TE block – FAS thioesterase domain inhibitors, primary screen, biochemical, fluorescence intensity, uHTS; inhibition, % at 15 µM; AID 602261, 2012; recombinant FAS-TE, OMFH fluorogenic substrate, fluorescence endpoint; 0.67% of 360,000 active;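 active = compounds whose normalised, plate-corrected inhibition of enzyme fluorescence in the single-dose primary screen is 50% or more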
FAS-TE inh conf – FAS thioesterase domain inhibitors, confirmation, biochemical, fluorescence intensity, single concentration. shares compounds with FAS TE block. recombinant FAS-TE, OMFH fluorogenic substrate. inhibition, % at 15 µM. 45% of 2,300 active. AID 624325, 2012;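 active = compounds inhibiting the enzyme by at least 50% at 15 µM in any one of the replicates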
Each line names hits and unclear results; the compound was inactive in the other large screens (follow-up assays come after a bar, where shown). In the library only some 4.1% were active in any assay of this set; here they are far more common.

COc1ccccc1-c1cn(S(=O)(=O)c2ccc(C)cc2)nc1N	none
CC1CCN(C(=O)COC(=O)c2cc([N+](=O)[O-])ccc2N2CCOCC2)CC1	FAS TE block 71 (no result: pCIP destab) | FAS-TE inh conf 82
Cc1cc2nc(N3C(=O)CNC3=S)sc2cc1C	none
Cn1c(=O)c2c(ncn2CC(=O)Nc2cccc(S(=O)(=O)Nc3ccccc3F)c2)n(C)c1=O	none
O=[N+]([O-])c1ccc(CSc2ccc(S(=O)(=O)N3CCCC3)cn2)cc1	FAS TE block 58 (no result: pCIP destab) | FAS-TE inh conf 54
CCOC1=C2CN(S(=O)(=O)c3ccc(C)cc3)[C@H](c3cccc4ccccc34)C[C@H]2C(C#N)(C#N)C(C#N)(C#N)C1	FAS TE block 63 (no result: pCIP destab, MIN6 prolif, NR3A LBD binder) | FAS-TE inh conf inactive
Cn1c(=O)c2c(nc(NNC(=O)C(F)(F)F)n2C)n(C)c1=O	none
CN(C)CCN=Cc1c(O)n(Cc2ccccc2)c(=O)c2ccccc12	none
Cc1cccc(N2CCN(C(=O)CNC(=O)c3cccc([N+](=O)[O-])c3)CC2)c1C	FAS TE block 85 | FAS-TE inh conf 67
CC(=O)N1N=C(c2cccc([N+](=O)[O-])c2)OC1c1ccc(Br)cc1 (stereo not given)	FAS TE block 50.8 | FAS-TE inh conf inactive
CCOC(=O)C1CCN(C(=O)COc2ccc([N+](=O)[O-])cc2)CC1	FAS TE block 59 | FAS-TE inh conf 67
O=C(Nc1ccc(Cc2ccncc2)cc1)c1cc([N+](=O)[O-])ccc1N1CCOCC1	FAS TE block 81.5 | FAS-TE inh conf 88.0
COc1cccc(Oc2cn[nH]c2-c2ccc(OCC(=O)NN)cc2O)c1	none
C#CCn1c2ccccc2c(=O)n1CCOc1ccccc1OC	none (no result: pCIP destab, MIN6 prolif, NR3A LBD binder, FAS TE block)
COc1ccccc1-c1cc(C(=O)N/N=C/C=C/c2ccccc2[N+](=O)[O-])c2ccccc2n1	FAS TE block 63 | FAS-TE inh conf inactive
O=[N+]([O-])c1c(NCCCO)cc(Sc2ccc(Cl)cc2)c2nonc12	FAS TE block 61 (no result: MIN6 prolif) | FAS-TE inh conf 49
O=C(Nc1ccc(F)cc1)Nc1cc(S(=O)(=O)N2CCOCC2)ccc1N1CCCC1	none
CC(C)c1ccccc1NC(=O)COC(=O)c1cc([N+](=O)[O-])ccc1N1CCOCC1	FAS TE block 74 (no result: pCIP destab) | FAS-TE inh conf 65
O=C1NC(Cc2ccccc2)c2nc3cc(F)ccc3c(=O)n2-c2cc3ccccc3cc21 (stereo not given)	FAS TE block 92 (no result: pCIP destab, MIN6 prolif, NR3A LBD binder) | FAS-TE inh conf inactive
O=C(Cc1ccc(Br)cc1)N1CCN(C(=O)c2ccccc2)CC1	none (no result: pCIP destab)
CCCCNS(=O)(=O)c1ccc2nc(SCC(N)=O)[nH]c2c1	none
O=C1OCCN1C(=O)[C@H]1[C@H](c2ccc(Cl)cc2)C(c2ccc(F)cc2)=NN1c1ccc(Br)cc1	NR3A LBD binder 18, FAS TE block 88 (no result: pCIP destab, MIN6 prolif) | FAS-TE inh conf inactive
Cc1ccc(C2=NN(C(=O)CCC(=O)O)C(c3cccc([N+](=O)[O-])c3)C2)cc1 (stereo not given)	none
CCOC(=O)C1(Cc2ccccc2)CCCCCC1=O (stereo not given)	none (no result: pCIP destab, MIN6 prolif)
CCc1cccc(NC(=O)COC(=O)c2cc([N+](=O)[O-])ccc2N2CCOCC2)c1	FAS TE block 86.7 (no result: pCIP destab) | FAS-TE inh conf 89.2
O=C(/C=C/c1cccc([N+](=O)[O-])c1)N1CCN(c2ccccn2)CC1	FAS TE block 51 | FAS-TE inh conf inactive
CC(C)=CCC/C(C)=C/CNC(=O)C[C@H]1C[C@H](C(=O)N2CCOCC2)[C@@]2(CCC3CCCC3)c3[nH]c4cc(CCC(=O)N(C)C)ccc4c3CCN2C1=O	none (no result: pCIP destab, MIN6 prolif)
CCN1C(=O)[C@H]2[C@@H](c3ccc(-c4ccc(Cl)c(Cl)c4)c(OC)c3)N[C@@](Cc3ccccc3)(C(=O)OC)[C@H]2C1=O	FAS TE block 70 (no result: pCIP destab) | FAS-TE inh conf inactive
CCOC1=C2CN(S(=O)(=O)c3ccc(C)cc3)[C@H](c3cccc(Cl)c3)C[C@H]2[C@H]2C(=O)N(c3ccccc3)C(=O)[C@H]2C1	FAS TE block 81 (no result: pCIP destab, MIN6 prolif, NR3A LBD binder) | FAS-TE inh conf inactive
CC1(C(=O)Nc2cccc3c2CCCC3)CCN1C(=O)Cc1ccccc1Cl (stereo not given)	none (no result: pCIP destab, MIN6 prolif, NR3A LBD binder)
CCn1c(Cl)c(C=O)s/c1=N\S(=O)(=O)c1ccccc1	FAS TE block 76 | FAS-TE inh conf inactive
O=S(=O)(Nc1cccc(-c2ccc(N3CCCCCC3)nn2)c1)c1ccccc1F	FAS TE block 56 | FAS-TE inh conf 62
CC(C)COc1ccc(-c2nn(-c3ccccc3)cc2/C=C2/SC(=S)N(CC(=O)O)C2=O)cc1	FAS TE block 78 | FAS-TE inh conf inactive
CC(C)c1ccc2c(c1)CCC1C(C)(CN)CCCC21C (stereo not given)	none (no result: MIN6 prolif)
CC(C)CC1C(=O)N(Cc2cn(CCC3OCCCO3)nn2)CCS(=O)(=O)N1Cc1ccc(-c2ccncc2)cc1 (stereo not given)	none (no result: pCIP destab, MIN6 prolif, NR3A LBD binder)
O=C(COC(=O)C1CCCCC1)Nc1cc([N+](=O)[O-])ccc1F	FAS TE block 63 | FAS-TE inh conf 69
O=C(COc1ccc([N+](=O)[O-])cc1)Nc1ccc2c(c1)CCC2	FAS TE block 57.9 (no result: pCIP destab) | FAS-TE inh conf 62.6
Cc1ccc(S(=O)(=O)N(C)Cc2ccc(-c3nnc4n3CCC4)cc2)cc1	none
CCOC1=C2[C@@H](CN(S(=O)(=O)c3ccc(C)cc3)[C@H]2c2ccc(CC)cc2)[C@H]2C(=O)N(c3ccccc3)C(=O)[C@H]2C1	FAS TE block 50 (no result: pCIP destab, MIN6 prolif, NR3A LBD binder) | FAS-TE inh conf inactive
COc1ccc([C@H]2CC(=O)C=C(c3cc(Cl)ccc3C)C2)cc1	none (no result: pCIP destab)
N#CC1(NC(=O)COC(=O)c2cc([N+](=O)[O-])ccc2N2CCCC2)CCCCC1	FAS TE block 66 (no result: pCIP destab) | FAS-TE inh conf 75
O=C(COC(=O)c1cc([N+](=O)[O-])ccc1N1CCOCC1)Nc1cc(F)ccc1F	FAS TE block 85 (no result: pCIP destab) | FAS-TE inh conf 51
O=C(Nc1cccc(C(F)(F)F)c1)c1cccnc1NCCO	none
Clc1ccc(-c2ccc(CNCC3CCCO3)o2)cc1 (stereo not given)	none
